The campaign covered roughly 5,500 compounds. About 2,000 (36%) were called active. Inconclusive results (about 18%) are left out. No stated cut-off is given here; in the data, active means normalized growth mostly below about 0.91 (no sharp cut-off); inconclusive means no clear call, values can overlap the other calls; inactive means mostly above about 0.92. This is one part of the list.
Experiment: chemical genetic growth profiling, strain panel (AID 1159580);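 further: tested at 20 µM; growth read once vehicle control cultures reached saturation at 30 °C; 1 = growth at the plate median or of vehicle wells; lower values mean less growth of the strain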
Conditions: growth OD
[1] = S. cerevisiae deletion strains, locus YAL013W, strain DEP1, hits give low values
[2] = S. cerevisiae deletion strains, locus YBR229C, strain ROT2, hits give low values
[3] = S. cerevisiae deletion strains, locus YDL101C, strain DUN1, hits give low values
[4] = S. cerevisiae deletion strains, locus YDL134C, strain PPH21, hits give low values
[5] = S. cerevisiae deletion strains, locus YDR150W, strain NUM1, hits give low values
[6] = S. cerevisiae deletion strains, locus YEL061C, strain CIN8, hits give low values
[7] = S. cerevisiae deletion strains, locus YGR078C, strain PAC10, hits give low values
[8] = S. cerevisiae deletion strains, locus YGR229C, strain SMI1, hits give low values
[9] = S. cerevisiae deletion strains, locus YHR030C, strain SLT2, hits give low values
[10] = S. cerevisiae deletion strains, locus YHR087W, strain rtc3, hits give low values
[11] = S. cerevisiae deletion strains, locus YJR043C, strain POL32, hits give low values
[12] = S. cerevisiae deletion strains, locus YJR075W, strain HOC1, hits give low values
[13] = S. cerevisiae deletion strains, locus YKL190W, strain CNB1, hits give low values
[14] = S. cerevisiae deletion strains, locus YLR039C, strain RIC1, hits give low values
[15] = S. cerevisiae deletion strains, locus YLR058C, strain SHM2 (second series), hits give low values
[16] = S. cerevisiae deletion strains, locus YLR085C, strain ARP6, hits give low values
[17] = S. cerevisiae deletion strains, locus YLR262C, strain YPT6, hits give low values
[18] = S. cerevisiae deletion strains, locus YML094W, strain GIM5, hits give low values
[19] = S. cerevisiae deletion strains, locus YMR219W, strain ESC1, hits give low values
[20] = S. cerevisiae deletion strains, locus YMR263W, strain SAP30, hits give low values
[21] = S. cerevisiae deletion strains, locus YMR307W, strain GAS1, hits give low values
[22] = S. cerevisiae deletion strains, locus YNL153C, strain GIM3, hits give low values
[23] = S. cerevisiae deletion strains, locus YNL298W, strain CLA4 (second series), hits give low values
[24] = S. cerevisiae deletion strains, locus YNL322C, strain KRE1, hits give low values
[25] = S. cerevisiae deletion strains, locus YNR030W, strain Alg12, hits give low values
[26] = S. cerevisiae deletion strains, locus YPL055C, strain LGE1, hits give low values
[27] = S. cerevisiae deletion strains, locus YPL241C, strain CIN2, hits give low values
[28] = S. cerevisiae deletion strains, locus YPR135W, strain CTF4, hits give low values
[29] = S. cerevisiae strains, strain wild type, hits give low values
[30] = S. cerevisiae deletion strains, locus YJL187C, strain SWE1, hits give low values
[31] = S. cerevisiae deletion strains, locus YOL006C, strain TOP1, hits give low values
[32] = S. cerevisiae deletion strains, locus YNL128W, strain TEP1, hits give low values

Measured: normalized growth

CCOC(=O)c1sc(S(C)(=O)=O)c2c1CCCC2O (stereo unspecified)
inactive: [1] 1.02 | [2] 1 | [3] 0.995 | [4] 1.01 | [5] 0.95 | [6] 1.02 | [7] 1 | [8] 1 | [9] 1.03 | [10] 0.995 | [11] 0.98 | [12] 1.01 | [13] 1 | [14] 1.05 | [15] 1.01 | [16] 1.08 | [17] 1.04 | [18] 1.03 | [19] 1.01 | [20] 1.04 | [21] 1.08 | [22] 1 | [23] 1.03 | [24] 1.02 | [25] 1.03 | [26] 0.952 | [27] 1.02 | [28] 1.05 | [29] 1.01

CCOC(=O)c1sc(SC(C)C)c2c1CCCC2=O
inactive: [1] 0.979 | [2] 0.969 | [3] 0.973 | [5] 1.06 | [7] 0.982 | [10] 0.978 | [11] 1.02 | [12] 0.93 | [15] 0.974 | [17] 0.864 | [18] 0.911 | [19] 0.969 | [20] 1.03 | [22] 0.978 | [24] 0.97 | [31] 0.738 | [26] 1.04 | [28] 0.762 | [29] 0.951
active: [4] 0.82 | [6] 0.795 | [9] 0.53 | [30] 0.851 | [14] 0.785 | [16] 0.646 | [23] 0.835 | [25] 0.884 | [27] 0.801

Cn1[nH]c(=O)cc1C(=O)NN
inactive: [1] 1 | [2] 1.02 | [3] 1 | [4] 0.996 | [5] 1.01 | [6] 1.03 | [7] 1 | [9] 1.11 | [10] 1 | [30] 0.998 | [11] 1.01 | [12] 0.992 | [14] 0.998 | [15] 0.985 | [16] 0.978 | [17] 1.11 | [18] 0.99 | [19] 1 | [20] 0.991 | [21] 0.899 | [32] 0.981 | [22] 1.05 | [23] 1.03 | [24] 0.995 | [25] 1.01 | [26] 0.995 | [27] 0.992 | [28] 1.12 | [29] 0.986

COC(=O)C1OC(=O)C2OC23C1(C)CCC1C2(C)C(OC(C)=O)CC(OC(C)=O)C(C)(C)C2CC(=O)C13C (stereo unspecified)
inactive: [1] 1.02 | S. cerevisiae deletion strains, locus YBR021W, strain FUR4, hits give low values 0.914 | [2] 1 | S. cerevisiae deletion strains, locus YCL029C, strain bik1, hits give low values 0.987 | S. cerevisiae deletion strains, locus YDL035C, strain GPR1, hits give low values 1 | S. cerevisiae deletion strains, locus YDL074C, strain BRE1, hits give low values 1.03 | [3] 0.997 | [4] 0.998 | S. cerevisiae deletion strains, locus YDL185W, strain tfp1, hits give low values 0.962 | S. cerevisiae deletion strains, locus YDL192W, strain arf1, hits give low values 0.988 | S. cerevisiae deletion strains, locus YDR101C, strain arx1, hits give low values 0.999 | [5] 0.969 | S. cerevisiae deletion strains, locus YDR162C, strain NBP2, hits give low values 1.01 | S. cerevisiae deletion strains, locus YDR318W, strain mcm21, hits give low values 0.988 | S. cerevisiae deletion strains, locus YDR388W, hits give low values 1 | S. cerevisiae deletion strains, locus YDR502C, strain sam2, hits give low values 0.996 | [6] 1 | S. cerevisiae deletion strains, locus YER110C, hits give low values 0.985 | S. cerevisiae deletion strains, locus YER155C, strain BEM2, hits give low values 0.929 | S. cerevisiae deletion strains, locus YER167W, strain BCK2, hits give low values 0.984 | S. cerevisiae deletion strains, locus YGL078C, strain dbp3, hits give low values 0.979 | S. cerevisiae deletion strains, locus YGL086W, strain mad1, hits give low values 0.982 | S. cerevisiae deletion strains, locus YGL248W, strain PDE1, hits give low values 0.983 | [7] 1 | S. cerevisiae deletion strains, locus YGR135W, strain pre9, hits give low values 0.997 | [8] 1 | S. cerevisiae deletion strains, locus YGR252W, strain gcn5, hits give low values 1.01 | [9] 0.997 | S. cerevisiae deletion strains, locus YHR079C, strain IRE1 (second series), hits give low values 0.998 | S. cerevisiae deletion strains, locus YHR094C, strain hxt1, hits give low values 0.972 | S. cerevisiae deletion strains, locus YHR129C, strain ARP1, hits give low values 1 | S. cerevisiae deletion strains, locus YHR200W, strain rpn10, hits give low values 0.985 | S. cerevisiae deletion strains, locus YIL066C, strain RNR3, hits give low values 1 | S. cerevisiae deletion strains, locus YIL073C, strain SPO22, hits give low values 0.883 | S. cerevisiae deletion strains, locus YIL125W, strain kgd1, hits give low values 1 | S. cerevisiae deletion strains, locus YIR030C, strain dcg1, hits give low values 0.998 | S. cerevisiae deletion strains, locus YJL095W, strain BCK1, hits give low values 1.05 | S. cerevisiae deletion strains, locus YJL134W, strain LCB3, hits give low values 0.994 | S. cerevisiae deletion strains, locus YJL168C, strain set2, hits give low values 1 | S. cerevisiae deletion strains, locus YJL187C, strain SWE1 (second series), hits give low values 0.996 | [11] 0.984 | [12] 1.01 | S. cerevisiae deletion strains, locus YKL009W, strain mrt4, hits give low values 0.967 | S. cerevisiae deletion strains, locus YKL068W, hits give low values 0.983 | S. cerevisiae deletion strains, locus YKL085W, strain MDH1 (second series), hits give low values 0.984 | S. cerevisiae deletion strains, locus YKL085W, strain MDH1, hits give low values 0.984 | [13] 1 | S. cerevisiae deletion strains, locus YKR001C, strain vps1, hits give low values 0.983 | [14] 0.963 | S. cerevisiae deletion strains, locus YLR058C, strain SHM2, hits give low values 1 | S. cerevisiae deletion strains, locus YLR102C, strain apc9, hits give low values 0.996 | [17] 0.966 | S. cerevisiae deletion strains, locus YLR268W, strain sec22, hits give low values 0.996 | S. cerevisiae deletion strains, locus YLR330W, strain CHS5, hits give low values 0.995 | S. cerevisiae deletion strains, locus YLR342W, strain FKS1 (second series), hits give low values 0.985 | S. cerevisiae deletion strains, locus YLR371W, strain rom2, hits give low values 0.981 | S. cerevisiae deletion strains, locus YLR418C, strain cdc73, hits give low values 1.05 | S. cerevisiae deletion strains, locus YML016C, strain PPZ1, hits give low values 0.997 | S. cerevisiae deletion strains, locus YML032C, strain rad52, hits give low values 0.977 | S. cerevisiae deletion strains, locus YML124C, strain tub3, hits give low values 0.992 | S. cerevisiae deletion strains, locus YMR078C, strain ctf18, hits give low values 0.992 | S. cerevisiae deletion strains, locus YMR223W, strain ubp8, hits give low values 0.974 | [20] 0.994 | [21] 1 | S. cerevisiae deletion strains, locus YNL067W, strain RPL9B, hits give low values 0.994 | [32] 1.02 | [22] 1 | S. cerevisiae deletion strains, locus YNL233W, strain BNI4, hits give low values 1.01 | S. cerevisiae deletion strains, locus YNL250W, strain rad50, hits give low values 0.987 | S. cerevisiae deletion strains, locus YNL271C, strain bni1, hits give low values 0.995 | S. cerevisiae deletion strains, locus YNL298W, strain CLA4, hits give low values 0.985 | S. cerevisiae deletion strains, locus YNL307C, strain MCK1, hits give low values 0.988 | [24] 1.01 | S. cerevisiae deletion strains, locus YNR052C, strain pop2, hits give low values 0.986 | [31] 1.04 | S. cerevisiae deletion strains, locus YOL012C, strain htz1 0.841 | S. cerevisiae deletion strains, locus YOL147C, strain pex11, hits give low values 0.99 | S. cerevisiae deletion strains, locus YOR061W, strain CKA2, hits give low values 1 | S. cerevisiae deletion strains, locus YOR069W, strain VPS5, hits give low values 0.996 | S. cerevisiae deletion strains, locus YOR136W, strain idh2, hits give low values 0.985 | S. cerevisiae deletion strains, locus YOR144C, strain elg1, hits give low values 0.993 | S. cerevisiae deletion strains, locus YOR184W, strain ser1, hits give low values 0.966 | S. cerevisiae deletion strains, locus YOR316C, strain cot1, hits give low values 0.987 | [26] 1 | [27] 0.998 | S. cerevisiae deletion strains, locus YPR119W, strain clb2, hits give low values 0.996 | S. cerevisiae deletion strains, locus YPR141C, strain kar3, hits give low values 0.975 | S. cerevisiae deletion strains, locus YPR163C, strain tif3, hits give low values 0.991 | S. cerevisiae deletion strains, locus YPR167C, strain met16, hits give low values 0.995 | S. cerevisiae deletion strains, strain wtn01, hits give low values 0.997 | [29] 0.983

CCN(CC)C(=O)N[C@H]1C=C2c3cccc4[nH]cc(c34)C[C@H]2N(C)C1
inactive: [1] 1.01 | S. cerevisiae deletion strains, locus YAL040C, strain CLN3, hits give low values 0.999 | S. cerevisiae deletion strains, locus YCL061C, strain MRC1 (second series), hits give low values 1.01 | S. cerevisiae deletion strains, locus YDR363W, strain ESC2, hits give low values 1.03 | S. cerevisiae deletion strains, locus YER002W, strain NOP16, hits give low values 1.01 | [12] 1.02 | [21] 1.01 | S. cerevisiae deletion strains, locus YNL175C, strain NOP13, hits give low values 0.996 | S. cerevisiae deletion strains, locus YNL197C, strain WHI3, hits give low values 1.01 | S. cerevisiae deletion strains, locus YNL224C, strain SQS1, hits give low values 1.02 | [24] 1.01 | S. cerevisiae deletion strains, locus YOR083W, strain WHI5 (second series), hits give low values 0.999 | [26] 0.998 | [27] 1
